GLP1R cytotox = cytotoxic in the GLP-1 receptor inverse agonist counter-screen; HEK293 cAMP-luciferase reporter cells, luminescence, 24 h; Potency, µM (titrated, usually from 38.3 µM), for inactives: at the highest dose activity change, negative = inhibition, most hits filed as inhibitors; 0.13% of 410,000 active;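 further: loss of luciferase light is scored as toxicity; potency means the concentration at half of the fitted maximal effect; on the % scale 0 is the no-effect control and ±100 the full control effect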
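Step one: seed cells (200 cells/uL, DMEM with 10% Nu serum, 1% pen-strep). Step two: 12-hour incubation at 37 deg C. Step three: pin 23 nL compound, incubate 24 hr. Step four: add luciferase reagent, read luminescence 12 min later.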
uPA generation = inhibitors of cell surface uPA generation | cell surface uPA generation assay, qHTS | Potency, µM (series often up to 38.3 µM), for the others: top-dose activity change, negative = inhibition, hits mostly inhibitors | 0.31% of 330,000 active; active means well fitted inhibition curve with a large enough effect; inconclusive means small, poorly fitted or top-dose-only effect; inactive means no such curve, though single readings can be large or run the other way; tested in mouse RAW 264.7 cells; further: potency means the concentration at half of the fitted maximal effect; on the % scale 0 is the no-effect control and ±100 the full control effect; nearly all actives have a fitted effect of over 55% in size
GLP1R ag = activates the human GLP-1 receptor; HEK293 GLP-1R CRE-luciferase, luminescence, 4-6 h; cells express a hypersensitive GLP-1R form; AID 624172; 0.007% of 380,000 active; P43220; Potency, µM (top dose mostly 45.6 µM), for inactives: at the highest dose activation, usual class: activators; further: potency means the concentration at half of the fitted maximal effect; % of control where 0% means no effect
Target sequence (P43220 whole entry, looked up): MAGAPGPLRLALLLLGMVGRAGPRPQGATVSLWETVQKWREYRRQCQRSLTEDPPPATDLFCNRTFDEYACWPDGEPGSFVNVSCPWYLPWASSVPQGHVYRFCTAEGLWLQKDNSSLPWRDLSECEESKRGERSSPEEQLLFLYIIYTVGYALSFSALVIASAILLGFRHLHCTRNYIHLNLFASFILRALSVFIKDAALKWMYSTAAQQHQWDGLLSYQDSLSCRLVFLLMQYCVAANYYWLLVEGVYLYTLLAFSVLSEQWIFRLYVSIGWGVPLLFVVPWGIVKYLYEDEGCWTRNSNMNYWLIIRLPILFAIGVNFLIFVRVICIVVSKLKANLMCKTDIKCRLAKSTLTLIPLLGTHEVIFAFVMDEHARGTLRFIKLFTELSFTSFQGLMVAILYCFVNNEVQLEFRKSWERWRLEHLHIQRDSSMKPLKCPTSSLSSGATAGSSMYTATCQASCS
MmCpn inh = M. maripaludis TRiC chaperonin inhibition. purified Mm-Cpn ATPase, ADP Transcreener TR-FRET. Potency, µM (top dose mostly 76.9 µM), without a hit: top-dose activity, negative = inhibition, hits mostly inhibitors. 0.031% of 330,000 active. AID 504842; further: potency means the concentration at half of the fitted maximal effect; on the % scale 0 is the no-effect control and ±100 the full control effect; nearly all actives have a fitted effect of over 80% in size
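ATPase turnover read by TR-FRET ADP competition (Eu cryptate antibody/ADP-d2, 665/590 nm): 10uM ATP final, 25nM Mm-CPN final, 30 min 37degC after 10-min compound preincubation, pH 7.4 Tris/KCl/MgCl2/DTT buffer.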
CCT modulator = cytosolic chaperonin activity modulation | AID 651819 | activity change, % (test concentration not listed), hits read low | 0.3% of 360,000 active | purified chaperonin ATPase assay, HTRF ADP detection, 30 min; in the data active means activity change below about -30%; further: on the % scale 0 is the no-effect control and ±100 the full control effect
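Nucleotide hydrolysis assay: TRiC at 20–40 nM final (set by batch activity) with 10 uM ATP, 30 min at 37 °C, in presence of 76 uM compound. Detection by competitive ADP HTRF, 30 min ambient.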
GLP1R inv ag = inverse agonists of human GLP-1 receptor. 1.6% of 410,000 active. HEK293 GLP-1R CRE-luciferase, luminescence, 24 h; GLP-1R form is constitutively active. Potency, µM (top dose mostly 38.3 µM), for the others: at the top dose activity change, negative = inhibition, actives largely listed as inhibitors. P43220; further: potency means the concentration at half of the fitted maximal effect; on the % scale 0 is the no-effect control and ±100 the full control effect; nearly all actives have a fitted effect of over 55% in size
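Readout was luciferase luminescence, measured 12 min after detection reagent at room temperature. Beforehand, GLP-1R reporter HEK293 cells had sat 12 h, then received compounds for 24 hr at 37 deg C.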
* = called active by the depositor; ? = inconclusive; . = no result shown; [ ] = another dose, or the depositor's remark. An excerpt weighted towards active compounds, which were near 2.2% of everything screened. Unless noted, the call rests on the fitted dose curve; in most records, active means well fitted curve in the direction sought with a large enough effect; inconclusive means small, poorly fitted or top-dose-only effect, or another doubt; inactive means no such curve, though single readings can be large; an effect the other way counts as inactive or inconclusive.

SMILES	GLP1R cytotox	uPA generation	GLP1R ag	MmCpn inh	CCT modulator	GLP1R inv ag
Cc1ccn2c(=O)c(C(=O)NCCc3ccccc3)c(O)nc2c1	-4%	.	-3%	.	.	-15%
CCc1nnc(N/N=C/c2c(Cl)cccc2Cl)n1N	-9%	-8%	-7%	-3%	-1	4%
NC(=S)N/N=C1\CC(c2ccc3c(c2)OCCO3)Oc2ccc(F)cc21 (stereo not drawn)	?	3%	25%	-1%	0	3.5µM*
CC(C)(C)c1cc(NC(=O)C2(C)CCN2C(=O)c2ccccc2CCc2ccccc2)no1 (stereo not drawn)	5%	.	0%	.	-1	8.9µM*
O[C@H]1C[C@H](c2ccc(Cl)cc2)N(CC2CCCCC2)C[C@@H]1n1cc(C2CC2)nn1	?	.	-4%	.	2	10µM*
Cc1ccccc1NCC(=O)N/N=C/c1c[nH]c2ccccc12	-19%	-22%	2%	2%	0	?
COc1ccc(OC)c(C2CC(=O)c3c([nH]c(C(=O)OCC4CCCCC4)c3C)C2)c1 (stereo not drawn)	-8%	.	.	.	.	?
COCCn1c(CNC(=O)c2ccccc2C)nc2cccnc21	-17%	.	.	.	.	14%
COc1cccc(C2NC(=S)NC3=C2CCc2ccccc23)c1 (stereo not drawn)	4µM*	4%	-13%	-18%	-2	?
COc1ccc(CCn2c(C3CCCCC3)nc3c(c(=O)c4ccccc4n3C)c2=O)cc1	5µM*	?	8%	-1%	1	?
COc1cc2c(cc1OC)C(C)N(C(=O)c1ccc(C)o1)CC2 (stereo not drawn)	-13%	-8%	26%	2%	-2	9%
Cc1cc(NC(=O)CSc2nc3ccccc3cc2C#N)no1	15%	-1%	4%	-6%	-94*	10%
Cc1cccc(CCNc2ncnc3onc(-c4ccc(Cl)cc4)c23)c1	1%	.	1%	.	.	-3%
Cc1ccc(CNC(=O)c2cc(Sc3ccc(F)cc3F)nc3ccccc23)cc1	4%	.	.	.	.	-2%
Cc1ccccc1S(=O)(=O)N1[C@@H](c2ccc(Br)cc2)C(C(=O)O)=CC[C@H]1c1ccc(Cl)cc1	-10%	-6%	-5%	2%	1	?
CCCC[C@@H]1CNCCN1CCc1cc(C(F)(F)F)cc(C(F)(F)F)c1	?	-16%	-7%	1%	-1	11µM*
Cc1ccsc1C(=O)N(c1nc2ccccc2s1)c1c(C)cccc1C	0%	4%	-7%	?	1	7.9µM*
Cc1ccccc1OCC(=O)Nc1ccc(OCc2cc(=O)n3ccsc3n2)cc1	1%	.	0%	.	.	8%
Cc1cc(C)c2ccc(N)nc2c1O	?	-11%	-22%	1%	1	13µM*
NC(=S)NN=C1CCSCC1	-26%	-1%	7%	.	-34*	?
Cc1ccc(C)c(N(CC(=O)Nc2ccc(-c3nc4ccc(C)cc4s3)cc2)S(C)(=O)=O)c1	2%	3%	-3%	-11%	0	?
CC1CCCCN1C(=O)C1CCN(c2nc(-c3ccccc3)nc3c2CCC3)CC1 (stereo not drawn)	?	2%	-3%	2%	1	8.9µM*
Cc1ccc(CN2CCCC(CO)(Cc3ccccc3C)C2)s1 (stereo not drawn)	?	1%	8%	0%	2	8.9µM*
CC1CCN(CC(=O)Nc2ccc(S(=O)(=O)N3CCC(C)CC3)cc2)CC1	?	-3%	1%	1%	0	?
CCN1CCN(C(c2cccs2)C(C)NS(=O)(=O)c2ccc(Br)cc2)CC1 (stereo not drawn)	?	-1%	-4%	1%	3	11µM*
SMILES	GLP1R cytotox	uPA generation	GLP1R ag	MmCpn inh	CCT modulator	GLP1R inv ag
CC(=O)C1=C(O)C(=O)N(CC(=O)O)C1c1ccccc1Cl (stereo not drawn)	9%	11%	-6%	-3%	0	6%
O=c1c2ccccc2oc2ccc(NCCCn3ccnc3)cc12	43%	4.5µM*	4%	0%	0	-27%
Cc1cc(N2CCN(Cc3nc(-c4ccc(F)cc4)oc3C)CC2)cc(C)n1	-25%	-19%	9%	-4%	1	4.5µM*
Cc1ncc(C(O)c2ccc(N(C)C)cc2)n1Cc1ccccc1 (stereo not drawn)	3%	.	6%	.	-1	-19%
COCCn1nnnc1C(c1cc2cc(C)ccc2[nH]c1=O)N1CCN(C2CCCCC2)CC1 (stereo not drawn)	11µM*	7%	0%	-1%	1	21%
O=C(Nc1cccc(C(=O)N2CCCCC2)c1)C1CC1	2%	13%	7%	.	-48*	26%
CN(CC(=O)Nc1ccccc1Cl)C(=O)c1ccc(Cl)c(S(=O)(=O)N2CCCCCC2)c1	-16%	-5%	13%	-2%	1	?
O=C(CCCCCn1c(=S)[nH]c2ccc(N3CCOCC3)cc2c1=O)NCc1ccc2c(c1)OCO2	-4%[7.66 µM]	4%	0%	0%	-57*	-11%[7.66 µM]
CCOc1ccccc1CNC(=O)c1oc2c(c1C)-c1nn(Cc3cccc(Cl)c3)cc1CC2	-5%	.	.	.	.	?
O=C(CN1C2CCCC1CC(NC(=O)C1CCCCC1)C2)Nc1ccccc1C(F)(F)F (stereo not drawn)	8%	1%	11%	1%	-2	?
CC1CCN(CC(=O)Nc2ccccc2Sc2ccccc2)CC1	5%	5%	4%	0%	-1	4.5µM*
CCN(CC)C(=O)Cn1c(=O)n(-c2ccc(Cl)cc2)c(=O)c2c3c(sc21)CCC3	0%	.	.	.	.	1%
O=C(O)CCn1cc(/C=C\C(=O)c2ccc(Cl)cc2)c(-c2cccc(Br)c2)n1	4%	-5%	-1%	-2%	-1	13µM*
Cc1ccc(-c2nn(CCC(=O)O)cc2/C=C\C(=O)c2ccc(Br)cc2)cc1	-20%	6.3µM*	-6%	-3%	-1	?
Cc1ccc(C(=O)N2CCC(Cc3ccccc3)CC2)cc1[N+](=O)[O-]	-3%	2%	17%	-1%	-5	10µM*
COCCCNc1ccn2nc(-c3ccccc3)cc2n1	-5%	.	-6%	.	0	4µM*
N#CCSc1nc2c(c(=O)n1Cc1ccco1)C1(CCCC1)Cc1ccccc1-2	-12%	-6%	7%	-5%	-1	5.6µM*
CCOC(=O)c1cnc2c(Cl)c(Cl)ccc2c1N1CCN(C)CC1	?	0%	13%	-1%	1	?

Screens from PubChem.
